Screens deposited in PubChem BioAssay by National Center for Advancing Translational Sciences (NCATS).
CHX counter – affects cycloheximide protein synthesis inhibition readout, counter-screen. cell reporter, cycloheximide protein synthesis inhibition counterscreen. max response, %. hit rate 12% among 300,000. AID 2314; in the data active = max response mostly above about 13%, no sharp cut-off; inactive = mostly below about 14%; note: read at 38.3 µM for the half of the compounds with a filed dose; 0% is about no effect
TbPYK inhibitor – blocks Trypanosoma brucei pyruvate kinase | AID 624173 | TbPYK enzyme, Kinase-Glo Plus ATP luminescence, 45 min | Potency, µM (top dose mostly 76.8 µM), inactives show top-dose activity, negative = inhibition, hits mostly inhibitors | hit rate 0.12% among 410,000; note: potency is the fitted concentration of half-maximal effect; % is set by controls: 0 for no effect and ±100 for the full control effect; nearly all actives have a fitted effect of over 50% in size
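Enzyme and substrate buffer are dispensed first and compound is pin-transferred. ADP at 130 uM final then starts the reaction, which runs 45 min at room temperature. Detection reagent is added for 10 min before luminescence is imaged.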
LmPK inh – blocks Leishmania mexicana pyruvate kinase activity; Q27686; hit rate 0.37% among 290,000; purified LmPK, Kinase-Glo ATP luminescence, 1 h; Potency, µM (top dose mostly 57.5 µM), inactives show at the top dose activity change, negative = inhibition, usual class: inhibitors; AID 1721; note: potency is the fitted concentration of half-maximal effect; % is set by controls: 0 for no effect and ±100 for the full control effect
Target sequence (Q27686 whole entry, looked up): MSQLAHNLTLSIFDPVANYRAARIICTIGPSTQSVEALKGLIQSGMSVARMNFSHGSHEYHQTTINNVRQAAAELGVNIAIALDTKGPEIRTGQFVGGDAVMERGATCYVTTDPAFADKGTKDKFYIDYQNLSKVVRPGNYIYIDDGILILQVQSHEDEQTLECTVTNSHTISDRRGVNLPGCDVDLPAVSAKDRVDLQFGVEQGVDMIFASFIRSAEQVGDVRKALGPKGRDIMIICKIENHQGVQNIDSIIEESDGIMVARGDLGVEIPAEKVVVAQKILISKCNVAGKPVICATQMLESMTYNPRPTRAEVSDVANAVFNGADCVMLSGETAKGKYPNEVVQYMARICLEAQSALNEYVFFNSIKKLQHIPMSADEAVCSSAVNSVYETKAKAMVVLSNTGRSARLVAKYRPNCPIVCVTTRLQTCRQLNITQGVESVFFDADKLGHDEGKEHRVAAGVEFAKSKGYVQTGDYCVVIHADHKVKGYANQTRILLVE
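Kinase-Glo luminescence read after 1 h RT reaction of 0.1 nM LmPK with 0.5 mM PEP and 0.1 mM ADP. Activity scaled between uninhibited and enzyme-free controls.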
RE007 growth inh – less growth of the S. pombe RE007 Vpr strain. Potency, µM (titrated, usually from 92.2 µM), inactives show top-dose activity change, negative = less growth, hits mostly inhibitors. hit rate 0.21% among 360,000. S. pombe RE007 Vpr strain, BacTiter-Glo ATP luminescence, 24 h; active = well fitted falling curve with a large enough effect; note: potency is the fitted concentration of half-maximal effect; % is set by controls: 0 for no effect and ±100 for the full control effect; nearly all actives have a fitted effect of over 50% in size
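Fission yeast strain RE007, carrying one chromosomally integrated HIV-1 vpr copy, was seeded at OD 0.01 in PMG+AL medium with 23 nL pinned compound. After 24 h at 30 °C and 99% humidity, viability was read by BacTiter-Glo luminescence.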
Shiga inhibitor – inhibitors of Shiga toxin in Vero cells | Vero cells, Shiga toxin protein synthesis inhibition reporter | inhibition, % at 38.7 µM | hit rate 9.2% among 290,000 | AID 2315; in the data active = inhibition mostly above about 28%, no sharp cut-off; inactive = mostly below about 43%; note: 0% is about no effect
FBPA Giardia inh – Giardia lamblia aldolase inhibition. A8B2U2. purified Giardia FBPA. Potency, µM (titrated, usually from 59.6 µM), for the others: top-dose activity, negative = inhibition, most hits filed as inhibitors. hit rate 0.71% among 290,000. AID 2451; note: potency is the fitted concentration of half-maximal effect; % is set by controls: 0 for no effect and ±100 for the full control effect; nearly all actives have a fitted effect of over 55% in size
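Giardia FBPA (40 nM reagent) was preincubated 10 min at RT with compound (up to 57.5 uM final), then substrate plus GAPDH/TPI/NAD/arsenate coupling system with diaphorase/resazurin was added; resorufin fluorescence (525/598 nm) was read after 20 min.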
Numbers without * were called inactive; [ ] = remark or other dose. Many of the other results were omitted from the sample, so hits are more common in it than they were. Unless noted, calls come from the whole dose curve; as a rule, active = well fitted curve in the direction sought with a large enough effect; inconclusive = small, poorly fitted or top-dose-only effect, or another doubt; inactive = no such curve, though single readings can be large; an effect the other way counts as inactive or inconclusive.

`Cc1cc(C)cc(NC(=O)NC(C)C2CCCO2)c1` (configuration not stated) gave CHX counter 9, TbPYK inhibitor 5%, LmPK inh -7%, RE007 growth inh 2%, Shiga inhibitor 8 and FBPA Giardia inh -1%.
CC(=O)c1ccc(NC(=O)C(C)Sc2nnnn2C)cc1 (configuration not stated) was read as CHX counter 8, TbPYK inhibitor -5%, LmPK inh 2%, RE007 growth inh 5%, Shiga inhibitor -7 and FBPA Giardia inh 5%.
For Cc1csc(NC(=O)c2sccc2C)n1 the results were CHX counter 59*, TbPYK inhibitor -28%, LmPK inh 14µM*, RE007 growth inh -27%, Shiga inhibitor 91* and FBPA Giardia inh -5%.
CCc1ccc(C2=NNC(=Nc3c(C)n(C)n(-c4ccccc4)c3=O)SC2)cc1 was read as CHX counter 13, TbPYK inhibitor -6%, LmPK inh 17%, RE007 growth inh 8%, Shiga inhibitor 40 and FBPA Giardia inh -11%.
Screening Cc1ccccc1Cn1c(=O)n(CCCCC(=O)NCc2ccccc2Cl)c(=O)c2ccccc21 returned TbPYK inhibitor 7%.
`O=C(Nc1ccc(NC(=O)c2ccco2)cc1)c1ccco1` gave CHX counter -6, TbPYK inhibitor -4%, LmPK inh -9%, RE007 growth inh -12% and Shiga inhibitor -14.
`CC1(CC(=O)N/N=C/c2ccc(-c3ccc(C(=O)O)cc3)o2)OCCO1` gave CHX counter 21, TbPYK inhibitor -10%, LmPK inh 0%, RE007 growth inh -1%, Shiga inhibitor 20 and FBPA Giardia inh 1%.
For CCOc1ccccc1NC(=O)Cc1csc(COc2cccc(C)c2)n1 the results were TbPYK inhibitor -2%.
`Cc1cc(C)c(C#N)c(SCC2COc3ccccc3O2)n1` (configuration not stated) gave CHX counter 21*, TbPYK inhibitor 2%, LmPK inh 2%, RE007 growth inh -19%, Shiga inhibitor 13 and FBPA Giardia inh 9%.
For O=C1C(C=Nc2ccccc2)=C(O)c2ccccc21 the results were CHX counter 29*, TbPYK inhibitor 0%, LmPK inh 3.5µM*, RE007 growth inh -23%, Shiga inhibitor 173* and FBPA Giardia inh 2%.
For Cc1ccc(N2C(=O)c3ccccc3NC2c2ccccc2O)cc1 (configuration not stated) the results were CHX counter 36*, TbPYK inhibitor -2%, LmPK inh -4%, Shiga inhibitor 79* and FBPA Giardia inh 8%.
Screening CCC(=O)C1CCCN(C(=O)CCc2nnc(-c3ccc4c(c3)OCO4)o2)C1 (configuration not stated) returned CHX counter 38*, TbPYK inhibitor 0%, LmPK inh -2%, RE007 growth inh -5%, Shiga inhibitor 51* and FBPA Giardia inh 3%.
CC1CCN(C(=O)CNC(=O)c2ccc(Br)o2)CC1 was read as TbPYK inhibitor 0% and RE007 growth inh -5%.
Screening CC(Sc1ccccn1)C(=O)Nc1ccccc1 (configuration not stated) returned CHX counter 40*, TbPYK inhibitor -11%, LmPK inh 5%, RE007 growth inh -5%, Shiga inhibitor 76* and FBPA Giardia inh -3%.
CCOC(=O)N1CCN(C(=O)c2cc(COc3cccc(C(C)=O)c3)on2)CC1 was read as CHX counter 41*, TbPYK inhibitor -10%, LmPK inh -10%, RE007 growth inh -2% and Shiga inhibitor 45.
